Most compounds without a hit are left out; they make up all but 3.8% or so of the library.
NALP1 inh – NALP1 inflammasome inhibitors in reconstituted yeast, colorimetric, S. cerevisiae, triplicate retest; S. cerevisiae NALP1/ASC/caspase-1 growth, X-gal OD620, 72 h; 280,000 compounds, 0.61% hits; AID 2071, 2009; inhibition, % at 10 µM; in the data active = inhibition mostly above about 24%, no sharp cut-off; inactive = mostly below about 32%
p-CIP stab down – p/CIP-EGFP fusion destabilizers, primary screen, fluorescence, F442A cells; Q05BA5; 16 h; decrease of EGFP signal, % at 10 µM; 290,000 compounds, 0.01% hits; AID 1984, 2009;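 active = EGFP signal decrease of at least 30% at 10 µM or well 3 SD below plate mean, unless failing retest; inactive = the rest, including hits failing retest or dose response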
Target sequence (Q05BA5 1-1403): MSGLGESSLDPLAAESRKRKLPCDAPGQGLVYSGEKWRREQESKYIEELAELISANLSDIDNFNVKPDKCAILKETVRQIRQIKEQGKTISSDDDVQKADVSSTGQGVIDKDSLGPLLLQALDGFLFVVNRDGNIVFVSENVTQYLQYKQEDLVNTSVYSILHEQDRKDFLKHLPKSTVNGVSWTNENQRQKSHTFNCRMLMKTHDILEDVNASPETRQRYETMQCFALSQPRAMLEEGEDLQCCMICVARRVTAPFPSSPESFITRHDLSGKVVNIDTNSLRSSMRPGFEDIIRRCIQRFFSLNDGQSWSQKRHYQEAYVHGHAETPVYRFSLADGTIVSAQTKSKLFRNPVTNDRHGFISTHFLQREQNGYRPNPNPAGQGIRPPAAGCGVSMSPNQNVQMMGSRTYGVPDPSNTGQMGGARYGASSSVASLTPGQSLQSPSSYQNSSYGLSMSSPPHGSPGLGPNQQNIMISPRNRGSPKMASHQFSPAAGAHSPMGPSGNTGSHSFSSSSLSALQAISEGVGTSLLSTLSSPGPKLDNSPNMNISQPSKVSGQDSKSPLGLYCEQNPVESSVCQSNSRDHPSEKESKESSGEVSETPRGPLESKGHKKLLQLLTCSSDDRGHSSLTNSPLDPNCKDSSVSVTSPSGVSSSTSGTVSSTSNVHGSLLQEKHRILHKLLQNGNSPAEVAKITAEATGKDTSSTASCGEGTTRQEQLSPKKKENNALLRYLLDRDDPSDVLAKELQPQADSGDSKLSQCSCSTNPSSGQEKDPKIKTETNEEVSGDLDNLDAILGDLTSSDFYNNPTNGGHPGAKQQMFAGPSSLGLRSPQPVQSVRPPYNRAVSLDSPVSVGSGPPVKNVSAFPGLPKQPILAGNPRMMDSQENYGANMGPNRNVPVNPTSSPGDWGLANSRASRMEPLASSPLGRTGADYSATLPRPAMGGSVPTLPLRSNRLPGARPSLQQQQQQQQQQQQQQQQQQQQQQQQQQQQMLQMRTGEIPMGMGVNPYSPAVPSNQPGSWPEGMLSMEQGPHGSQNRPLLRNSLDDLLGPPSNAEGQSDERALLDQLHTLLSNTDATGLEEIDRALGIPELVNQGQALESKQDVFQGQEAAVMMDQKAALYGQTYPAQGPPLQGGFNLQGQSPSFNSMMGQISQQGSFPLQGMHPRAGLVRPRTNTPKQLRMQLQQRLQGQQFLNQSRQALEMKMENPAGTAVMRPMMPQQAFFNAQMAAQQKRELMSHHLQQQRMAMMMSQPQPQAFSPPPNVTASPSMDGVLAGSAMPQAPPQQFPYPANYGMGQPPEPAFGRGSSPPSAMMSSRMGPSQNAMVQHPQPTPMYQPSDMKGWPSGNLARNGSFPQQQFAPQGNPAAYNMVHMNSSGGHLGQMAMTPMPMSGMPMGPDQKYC
Hsp70 act – Hsp70 transcriptional activators, primary screen, cell-based, HeLa, Hsp70 promoter luciferase, luminescence, 10 µM | HeLa Hsp70 promoter luciferase reporter; scaled: vehicle 0, proteasome-inhibitor control 100% | activation, % at 10 µM | 200,000 compounds, 0.04% hits;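 active = activation above the mean across all tested compounds plus 3 SD, cutoff set per campaign, cut at about 5.5% in these data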;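 note: 100% = MG132 at 30 µM as the positive control and 0% = DMSO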
HSF-1 act – HSF-1 activators, primary screen, NIH3T3-HGL cells, MG132 stress, luminescence, single point; NIH3T3-HGL HSF-1 luciferase reporter, 8 h; 100% = twice DMSO control signal; 300,000 compounds, 1.7% hits; activation, % at 9 µM;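 active = mean replicate activation of at least 50% with a set share of replicates each reaching 50%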;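 note: 0% = median of the neutral control wells and 100% = twice that signal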
HSF1 inh – HSF1 inhibitors in luciferase reporter cells, primary screen, cell-based, NIH3T3, luminescence | 300,000 compounds, 0.77% hits | NIH3T3-HGL HSE-luciferase, MG132-induced, luminescence 8 h; hits give low values | activity change, negative = inhibition, % at 7.5 µM (by protocol) | AID 2098, 2009;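 active = more than half of replicate wells show activity change below -50%, luminescence cut by over half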;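 note: luciferase reports HSF-1 transcriptional activity via heat shock element; 0% = median of DMSO wells and -100% = zero luminescence signal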
HSP90 inh – HSP90 inhibitors, primary screen, cell lysate, luminescence. Rabbit reticulocyte lysate, luciferase refolding luminescence, 3 h. inhibition, % at 5.6 µM. 290,000 compounds, 0.91% hits. AID 1789, 2009;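 active = inhibition above the screen-wide mean plus 3 SD, computed separately per campaign, cut at about 16% in these data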;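 note: 0% = DMSO wells and 100% = 60 µM geldanamycin wells; inhibitors lower the luminescence because luciferase stays unfolded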
Starred values were filed as active, the others as inactive; . = not tested or not shown.

SMILES	NALP1 inh	p-CIP stab down	Hsp70 act	HSF-1 act	HSF1 inh	HSP90 inh
CCOC(=O)c1c(-c2ccc(C)o2)csc1NC(=O)COC(=O)c1ccc(NC(N)=O)cc1	-21.0	-6.0	-0.2	74.3*	74.1	3.3
Cc1noc2ncnc(Sc3ccc(Br)cc3)c12	-2.9	-10.8	-0.1	153.2*	128.7	3.5
CCC(=O)Nc1ccc(Cl)c(NC(=O)c2cccnc2)c1	9.0	-5.6	-0.2	15.7	-4.8	-2.7
COc1c(C=O)c2c(c(OC)c1OC)-c1ccc(OC)c(=O)cc1C(NC(C)=O)CC2 (stereo not drawn)	.	.	.	45.0	45.0	.
COc1cc(C(=O)N[C@H](C(=O)NC(C)C23CC4CC(CC(C4)C2)C3)C(C)C)cc(OC)c1OC (stereo partly drawn)	40.7*	1.9	-0.3	18.4	9.3	6.2
Cc1cccc(N=Cc2cc3c(cc2[N+](=O)[O-])OCO3)c1	12.1	-8.6	-0.1	0.4	0.1	4.0
CC(Cc1ccccc1)(NC(=O)CN)c1ccccc1 (stereo not drawn)	62.7*	5.1	0.5	0.4	-5.4	3.8
CC1CCc2nc(/C(C#N)=C/c3ccncc3)sc2C1 (stereo not drawn)	10.2	4.5	0.0	97.5*	63.5	6.3
C[C@@H](C[C@@H](O)[C@H](O)C(C)(C)O)[C@@H]1CC[C@]2(C)C3=CC[C@H]4C(C)(C)C(=O)CC[C@]4(C)[C@H]3CC[C@@]12C	43.8*	-8.3	-0.4	1.2	2.0	-3.7
CCOC(=O)c1c(NC(C)=O)sc2c(OCC(O)CNC(C)(C)C)c(Br)ccc12 (stereo not drawn)	26.1*	-16.3	-0.2	-47.0	-38.2	5.9
Cc1nn(-c2ccccc2)c(N)c1Sc1cccc([N+](=O)[O-])c1	25.4	-14.2	-0.3	7.5	2.9	-2.6
CC(=O)N(Cc1ccc(F)cc1)c1cccc(C)c1C	6.1	-0.4	0.1	-16.4	2.4	-4.5
CCc1cccc(C)c1NC(=O)CSc1nc(C)c(C)o1	10.1	3.4	.	-16.6	-0.9	-5.1
N/C(=N\OC(=O)COc1ccc(Br)cc1Cl)c1ccccn1	16.1	-8.2	-0.2	51.3*	13.5	13.9
CCc1ccc(Nc2nnc(SCC(=O)Nc3cccc(S(=O)(=O)NC4=NCCCCC4)c3)s2)cc1	12.8	-8.9	-0.5	54.6*	26.0	6.0
COc1ccc(Cc2noc(CN3CCCN(C4Cc5ccccc5C4)CC3)n2)cc1OC	9.1	-3.3	0.1	14.5	1.0	-2.1
COc1ccc(C(=O)Oc2ccc(/C=N/O)cc2)cc1	14.1	9.8	-0.1	-70.8	-64.3*	-1.4
CCc1ccc(N2C(=O)CN(Cc3ccccc3)C2=S)cc1	1.1	-16.6	.	-6.0	3.9	1.9
CC(C)[n+]1ccn(C2=C([O-])c3ccccc3C(=O)/C2=N\S(=O)(=O)c2ccccc2)c1	35.6*	-27.5	.	16.7	4.8	-0.2
O=C(c1ccc2nc[nH]c2c1)N1CCN(S(=O)(=O)c2cccc(F)c2)CC1	.	.	.	18.3	4.7	.
NS(=O)(=O)c1ccc(NC(=O)/C=C/c2cccs2)cc1	.	-9.1	.	2.6	4.4	0.6
COc1ccccc1N(C)S(=O)(=O)c1ccc(C(=O)Nc2ccncc2)cc1	.	.	.	-5.4	-3.6	.
O=C(O)c1cc(NC(=O)c2ccc([N+](=O)[O-])cc2)cc(NC(=O)c2ccc([N+](=O)[O-])cc2)c1	18.8	-3.3	.	1.6	0.6	-5.7
CC(=O)c1ccc(OCc2cc(C(=O)N3CC4C[C@@H]5CC3C[C@H](C4)C5)no2)cc1	2.4	-14.2	.	17.3	12.0	-4.1
Cc1ccccc1Oc1cc(NC(=O)Cn2cnc([N+](=O)[O-])c2)cc([N+](=O)[O-])c1	-6.6	-40.2	-0.4	74.9*	28.2	4.4
SMILES	NALP1 inh	p-CIP stab down	Hsp70 act	HSF-1 act	HSF1 inh	HSP90 inh
COc1cc(/C=N/NC(=O)c2cccc([N+](=O)[O-])c2)ccc1OCc1ccc(C)cc1	8.2	-4.5	0.3	68.4*	46.3	-0.9
Cc1cccc(C(=O)NCC(c2ccc(F)cc2)N2CCOCC2)c1 (stereo not drawn)	-15.5	7.6	-0.3	-7.0	-3.2	0.7
O=C(Nc1ccc(-c2nc3ccccc3s2)cc1)C1=COCCO1	45.1	-1.8	-0.2	-62.9	-56.2*	14.4
Cc1nn(Cc2ccccc2)c2c1C(c1cccnc1)C(C#N)=C(N)O2 (stereo not drawn)	41.3*	-1.7	-0.1	-4.5	2.8	2.8
COCc1cc(C)[nH]c(=O)c1C(=O)NC12CC3CC(CC(C3)C1)C2	11.8	5.1	-0.2	-20.2	-9.5	2.3
COc1ccc2nc(NC(=O)Cn3cnc4ccccc4c3=O)sc2c1	.	-2.1	.	5.3	-0.9	-2.1
O=C(NNC(=S)NC1CCCCC1)c1sc2ccccc2c1Cl	11.5	-0.9	0.1	17.1	14.1	-0.4
CCCCCc1nnc(NC(=O)NS(=O)(=O)c2ccc(C)cc2)s1	9.3	1.6	.	9.4	3.9	1.1
N#Cc1ccccc1NC(=O)COC(=O)c1ccc(F)cc1F	-1.3	-4.3	.	-6.2	-4.1	3.2
COC(=O)c1sccc1NC(=O)Nc1ccc(C)cc1	13.3	-5.5	.	.	.	14.3
O=C(CCC1CCCCC1)Nc1nncs1	-14.3	-9.5	.	-3.1	-5.4	0.2
Cc1cc(C)c(S(=O)(=O)NCc2cccnc2)c(C)c1	6.2	-2.0	.	-19.2	-6.0	5.2
Brc1ccc(-c2nc(-c3ccncc3)no2)cc1	-4.4	2.8	.	11.9	10.6	-1.6
CC(=O)OC1CC[C@@]2(C)C(CCC3C2CC(=O)[C@@]2(C)C3CC3CC(C)=CC(=O)C32)C1 (stereo partly drawn)	10.6	-2.2	.	-6.5	-9.8	1.8
O=C(O)c1cc(-c2cccc3ccccc23)nc2ccccc12	13.8	-10.5	.	-91.0	-88.2*	-3.0
CN(CC(=O)Nc1cccc(F)c1)C(=O)CCc1nc2cc(S(=O)(=O)N3CCOCC3)ccc2n1C	.	.	.	11.8	1.2	.
Cc1cccc(C(c2c(C)nn(-c3ccccc3)c2N)c2c(C)nn(-c3ccccc3)c2N)c1	.	-2.9	-0.2	82.8*	67.6	-3.2
O=C(Nc1ccccc1)c1ccc(Br)o1	35.2	0.7	-0.5	11.0	17.2	2.8
NNC(=O)CNC(=O)CNS(=O)(=O)c1ccccc1	-17.5	-0.9	-0.4	-83.3	-77.8*	-1.3
CCN(CC)S(=O)(=O)c1cc(NC(=O)Cn2ncc(Cl)c(Cl)c2=O)ccc1C	7.3	-3.7	.	120.5*	81.2	5.1
COc1ccc(C2CC(c3c(O)cc(C)oc3=O)=NCCS2)c(OC)c1 (stereo not drawn)	8.2	-13.2	-0.1	.	.	-2.5
O=c1oc(-c2ccccc2)cc(Cl)c1Cl	3.8	-6.4	.	454.7*	308.8	-0.8
O=c1c2ccccc2cnn1-c1ccc2ccccc2c1	9.9	2.9	-0.2	62.0*	29.4	4.1
